Test results published in PubChem BioAssay (EPA / NIEHS).
Records with an inconclusive call do not appear. The source made the active and inactive calls. The calls were made as follows, unless noted: active = hit-call score of the fitted dose curve at least 0.9, where 1 is the maximum; inactive = score below 0.9.

Experiments:
[1] = ATG_M_61_CIS: Attagene CIS-FACTORIAL HepG2 Assay for M61 Transcription Factor (Internal Marker) (AID 2282937); details: HepG2 Attagene CIS-FACTORIAL M61 internal marker reporter; actives raise or lower the signal
Method in brief: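 Cells were transfected with reporter units under cis-regulatory promoters, treated with chemicals for 24 h, then lysed for RNA. Reporter transcripts were quantified by RT-PCR and capillary electrophoresis, and activity was fitted bidirectionally against DMSO.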

[2] = ATG_Ets_CIS: Attagene CIS-FACTORIAL HepG2 Assay for human Erythroblast Transformation Specific (ETS) (AID 2282941); details: HepG2 ETS cis-reporter transcription, actives raise or lower the signal
Method in brief: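 RT-PCR/capillary electrophoresis fluorescence read-out of reporter mRNA; HepG2 transient multi-reporter transfection; 24 h compound exposure; gain or loss of signal fitted bidirectionally relative to DMSO.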

[3] = target: Hepatocyte nuclear factor 3-beta (Homo sapiens) (UniProt Q9Y261); test: ATG_FoxA2_CIS: Attagene CIS-FACTORIAL HepG2 Assay for human Forkhead box A2 (FOXA2) (AID 2282942); details: HepG2 cis-reporter transcription factor activity, 24 h; actives raise or lower the signal
Method in brief: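 Endogenous transcription factor activity was read in HepG2 cells carrying transiently transfected cis-promoter reporter units. After 24 h dosing, reporter mRNA was quantified by RT-PCR and capillary electrophoresis, and values fitted bidirectionally versus DMSO.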

[4] = ATG_GRE_CIS: Attagene CIS-FACTORIAL HepG2 Assay for human Glucocorticoid Response Elements (GRE) (AID 2282947); details: HepG2 GRE cis-reporter, Attagene multiplex mRNA; actives raise or lower the signal
Method in brief: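 Fluorescence intensity of reporter-specific cDNA fragments, separated by capillary electrophoresis, provides the signal. Constructs carry cis-regulating promoters in transiently transfected HepG2 liver cells; 24 h incubation; fitting is bidirectional against DMSO.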

[5] = ATG_ISRE_CIS: Attagene CIS-FACTORIAL HepG2 Assay for human Interferon Regulatory Factor 1 (IRF1) binding to an Interferon-Stimulated Response Element (ISRE) (AID 2282948); details: HepG2 ISRE cis-reporter (Attagene), mRNA transcription readout; actives raise or lower the signal
Method in brief: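 Read-out: fluorescent RT-PCR products resolved by capillary electrophoresis, reporting endogenous transcription factor activity via ISRE-driven reporter mRNA in transfected HepG2 cells dosed for 24 h; gain or loss fitted relative to DMSO.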

[6] = target: Hepatocyte nuclear factor 6 (Homo sapiens) (UniProt Q9UBC0); test: ATG_HNF6_CIS: Attagene CIS-FACTORIAL HepG2 Assay for human Hepatocyte Nuclear Factor 6 (HNF6) (AID 2282952); details: HepG2 Attagene cis-factorial HNF6 reporter transcription; actives raise or lower the signal
Method in brief: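 Using cis-element reporters in HepG2 liver cells, the assay tracks endogenous factor-driven transcription 24 h post-dosing. Signal comes from 6-FAM-labelled, HpaI-digested RT-PCR fragments, with gain or loss scored against DMSO.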

[7] = target: Heat shock factor protein 1 (Homo sapiens) (UniProt Q00613); test: ATG_HSE_CIS: Attagene CIS-FACTORIAL HepG2 Assay for human Heat Shock Transcription Factor 1 (HSE) (AID 2282953); details: HepG2 HSE cis-reporter, Attagene RNA transcription; actives raise or lower the signal
Method in brief: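 Endogenous transcription factor activity captured via cis-promoter reporter units transfected into HepG2; treatment lasted 24 h. Fluorescence intensity of reporter fragments analysed with bidirectional curve fitting, DMSO baseline.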

[8] = target: Transcription factor Sp1 (Homo sapiens) (UniProt P08047); test: ATG_Sp1_CIS: Attagene CIS-FACTORIAL HepG2 Assay for human Specificity Protein 1 (Sp1) (AID 2282961); details: HepG2 Sp1 cis-reporter transcription, actives raise or lower the signal
Method in brief: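 Endogenous Sp1 activity was gauged in human liver HepG2 cells bearing transfected reporter units under a cis-regulating promoter. After 24 h dosing, reporter mRNA was quantified by RT-PCR with capillary electrophoresis, and activity fitted bidirectionally versus DMSO.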

[9] = target: Nuclear respiratory factor 1 (Homo sapiens) (UniProt Q16656); test: ATG_NRF1_CIS: Attagene CIS-FACTORIAL HepG2 Assay for human Nuclear Respiratory Factor 1 (NRF1) Orphan Gene (AID 2282987); details: HepG2 NRF1 cis-element reporter, Attagene multiplex; actives raise or lower the signal
Method in brief: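 Fluorescence intensity of labelled reporter cDNA fragments, resolved by capillary electrophoresis, served as readout for NRF1 cis-element activity. Transiently transfected HepG2 cells were dosed for 24 hours; activity in either direction was fitted against DMSO negative control.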

[10] = target: Cellular tumor antigen p53 (Homo sapiens) (UniProt P04637); test: ATG_p53_CIS: Attagene CIS-FACTORIAL HepG2 Assay for human p53 Transcription Factor (AID 2282994); details: HepG2 p53 cis-element reporter, Attagene mRNA; actives raise or lower the signal
Method in brief: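 Read-out: reporter mRNA by RT-PCR plus capillary electrophoresis with fluorescence detection. Human HepG2 liver cells carried transfected multi-reporter cis-element constructs, dosed 24 h. Gain or loss of signal fitted bidirectionally against DMSO control.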

[11] = target: Cellular tumor antigen p53 (Homo sapiens) (UniProt P04637); test: TOX21_p53_BLA_p2_ratio: Tox21 HCT-116 p53 Agonism Beta-lactamase Assay, Ratio, Phase 2 (AID 2283592; active = hit-call score of the fitted dose curve at least 0.9, where 1 is the maximum)
Method in brief: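 Plated HCT116 p53-bla cells (4000/well) received compound after 5 h, then 16 h at 37C/5% CO2. CCF4-AM added, 2 h RT. Ratio of 460 to 530 nm emission taken as the p53 reporter signal.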

[12] = target: Cellular tumor antigen p53 (Homo sapiens) (UniProt P04637); test: TOX21_p53_BLA_p3_ratio: Tox21 HCT-116 p53 Agonism Beta-lactamase Assay, Ratio, Phase 3 (AID 2283596; active = hit-call score of the fitted dose curve at least 0.9, where 1 is the maximum)
Method in brief: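 Cells were seeded at 4000/well, rested 5 h at 37C, then dosed with DMSO compound solutions (217-fold dilution) for 16 h. CCF4-AM substrate was loaded for 2 h at room temperature, and the 460/530 nm emission ratio was fitted for gain of signal versus DMSO.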

[13] = target: Cellular tumor antigen p53 (Homo sapiens) (UniProt P04637); test: TOX21_p53_BLA_p4_ratio: Tox21 HCT-116 p53 Agonism Beta-lactamase Assay, Ratio, Phase 4 (AID 2283601; active = hit-call score of the fitted dose curve at least 0.9, where 1 is the maximum)
Method in brief: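 HCT-116 p53 beta-lactamase reporter cells (4000/well) preincubated 5 h, then compound (217-fold dilution of DMSO stock) for 16 h at 37C. CCF4-AM substrate added 2 h at room temperature; 460/530 nm emission ratio fitted upward versus DMSO.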

[14] = ATG_PXRE_CIS: Attagene CIS-FACTORIAL HepG2 Assay for human Pregnane X Receptor Element (PXRE) (AID 2282957); details: HepG2 Attagene CIS-FACTORIAL PXRE reporter, mRNA; actives raise or lower the signal
Method in brief: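 Using HepG2 transfected with multiple reporter transcription units, endogenous factor-driven transcription was scored as reporter mRNA after 24 h exposure.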

[15] = ATG_SREBP_CIS: Attagene CIS-FACTORIAL HepG2 Assay for human Sterol Regulatory Element Binding (SREBP) (AID 2282962); details: HepG2 Attagene cis-factorial SREBP reporter, mRNA; actives raise or lower the signal
Method in brief: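 Readout: fluorescent reporter-transcript peaks resolved by capillary electrophoresis after RT-PCR. Cells were human HepG2 carrying transfected cis-promoter reporter constructs, dosed for 24 h. Gain or loss of signal was fitted against DMSO controls.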

[16] = TOX21_p53_BLA_p2_viability: Viability Assessment in the Tox21 HCT-116 p53 Agonism Beta-lactamase Assay, Phase 2 (AID 2283591; active = hit-call score of the fitted dose curve at least 0.9, where 1 is the maximum;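 also: compound exposure lasted 16 h at 37 °C; actives lower the ATP signal meaning cytotoxicity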)
Method in brief: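 HCT116 p53-bla cells, 4000/well, dosed after 5 h plating (217-fold dilution of DMSO stocks) and incubated 16 h at 37C. Viability taken as cellular ATP by CellTiter-Glo luminescence after 30 min RT; signal loss marks cytotoxicity.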

[17] = TOX21_p53_BLA_p3_viability: Viability Assessment in the Tox21 HCT-116 p53 Agonism Beta-lactamase Assay, Phase 3 (AID 2283593; active = hit-call score of the fitted dose curve at least 0.9, where 1 is the maximum;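 also: cells exposed to compound for 16 h before reading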)
Method in brief: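 HCT116 cells, 4000/well, dosed 5 h after plating by pin transfer (217-fold dilution from DMSO stock) and incubated 16 h at 37C, 5% CO2. Viability read as ATP luminescence with CellTiter-Glo after 30 min at room temperature.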

[18] = TOX21_p53_BLA_p4_viability: Viability Assessment in the Tox21 HCT-116 p53 Agonism Beta-lactamase Assay, Phase 4 (AID 2283597; active = hit-call score of the fitted dose curve at least 0.9, where 1 is the maximum;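 also: hits lower the luminescence signal meaning cytotoxicity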)
Method in brief: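 Readout: ATP luminescence (CellTiter-Glo), measured 30 min after reagent addition at RT. The reagent followed a 2 h CCF4-AM incubation, and the cells had been exposed to compound for 16 h at 37C.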

[19] = target: Cellular tumor antigen p53 (Homo sapiens) (UniProt P04637); test: TOX21_p53_BLA_p5_ratio: Tox21 HCT-116 p53 Agonism Beta-lactamase Assay, Ratio, Phase 5 (AID 2283599; active = hit-call score of the fitted dose curve at least 0.9, where 1 is the maximum)
Method in brief: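 HCT-116 p53-bla cells (4000/well) plated 5 h, dosed with compound (217-fold DMSO dilution) for 16 h at 37 C; CCF4-AM substrate 2 h at room temperature. Activity is the 460/530 nm emission ratio (405 nm excitation), fitted in gain-of-signal direction versus DMSO.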

[20] = TOX21_p53_BLA_p5_viability: Viability Assessment in the Tox21 HCT-116 p53 Agonism Beta-lactamase Assay, Phase 5 (AID 2283600; active = hit-call score of the fitted dose curve at least 0.9, where 1 is the maximum)
Method in brief: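 Workflow: seed 4000 cells per well, wait 5 h, add compounds (DMSO, 217-fold dilution), incubate 16 h, load CCF4-AM 2 h, add CellTiter-Glo, read luminescence after 30 min.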

Measured: AC50

Sequence of Transcription factor Sp1 (Homo sapiens) (P08047 whole entry, looked up): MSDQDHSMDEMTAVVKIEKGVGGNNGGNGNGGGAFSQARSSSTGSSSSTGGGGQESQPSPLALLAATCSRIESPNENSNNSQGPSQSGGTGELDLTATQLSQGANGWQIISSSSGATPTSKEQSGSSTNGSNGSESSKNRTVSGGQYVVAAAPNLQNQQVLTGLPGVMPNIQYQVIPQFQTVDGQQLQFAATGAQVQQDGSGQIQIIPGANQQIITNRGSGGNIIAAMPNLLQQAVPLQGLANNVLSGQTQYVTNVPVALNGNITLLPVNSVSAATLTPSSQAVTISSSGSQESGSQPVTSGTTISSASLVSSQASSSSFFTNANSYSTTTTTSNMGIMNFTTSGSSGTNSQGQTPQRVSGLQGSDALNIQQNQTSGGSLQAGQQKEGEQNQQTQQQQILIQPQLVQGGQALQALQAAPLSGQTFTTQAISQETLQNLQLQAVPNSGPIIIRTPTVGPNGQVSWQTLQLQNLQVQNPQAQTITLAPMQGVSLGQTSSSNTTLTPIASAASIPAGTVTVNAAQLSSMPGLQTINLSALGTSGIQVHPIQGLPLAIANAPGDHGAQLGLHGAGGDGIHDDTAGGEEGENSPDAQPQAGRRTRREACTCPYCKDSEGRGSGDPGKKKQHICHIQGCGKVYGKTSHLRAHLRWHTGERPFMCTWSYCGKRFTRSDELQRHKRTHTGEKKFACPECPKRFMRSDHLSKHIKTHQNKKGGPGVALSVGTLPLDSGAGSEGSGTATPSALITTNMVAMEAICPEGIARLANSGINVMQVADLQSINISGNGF
Sequence of Heat shock factor protein 1 (Homo sapiens) (Q00613 whole entry, looked up, the tested form may be a part): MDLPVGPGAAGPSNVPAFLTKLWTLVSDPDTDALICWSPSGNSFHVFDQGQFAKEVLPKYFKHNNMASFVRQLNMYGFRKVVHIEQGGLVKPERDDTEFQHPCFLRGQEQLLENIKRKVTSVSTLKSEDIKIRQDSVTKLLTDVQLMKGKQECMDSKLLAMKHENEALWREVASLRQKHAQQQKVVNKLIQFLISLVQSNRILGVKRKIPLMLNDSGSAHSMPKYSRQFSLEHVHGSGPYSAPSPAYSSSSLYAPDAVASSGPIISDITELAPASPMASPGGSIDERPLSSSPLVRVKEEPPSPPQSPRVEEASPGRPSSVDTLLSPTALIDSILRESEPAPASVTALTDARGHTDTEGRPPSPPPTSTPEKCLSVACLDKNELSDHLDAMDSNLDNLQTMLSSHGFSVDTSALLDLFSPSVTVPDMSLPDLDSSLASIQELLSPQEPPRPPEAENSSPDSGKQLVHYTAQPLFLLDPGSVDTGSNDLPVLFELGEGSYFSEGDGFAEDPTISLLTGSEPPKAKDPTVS
Sequence of Nuclear respiratory factor 1 (Homo sapiens) (Q16656 whole entry, looked up, the tested form may be a part): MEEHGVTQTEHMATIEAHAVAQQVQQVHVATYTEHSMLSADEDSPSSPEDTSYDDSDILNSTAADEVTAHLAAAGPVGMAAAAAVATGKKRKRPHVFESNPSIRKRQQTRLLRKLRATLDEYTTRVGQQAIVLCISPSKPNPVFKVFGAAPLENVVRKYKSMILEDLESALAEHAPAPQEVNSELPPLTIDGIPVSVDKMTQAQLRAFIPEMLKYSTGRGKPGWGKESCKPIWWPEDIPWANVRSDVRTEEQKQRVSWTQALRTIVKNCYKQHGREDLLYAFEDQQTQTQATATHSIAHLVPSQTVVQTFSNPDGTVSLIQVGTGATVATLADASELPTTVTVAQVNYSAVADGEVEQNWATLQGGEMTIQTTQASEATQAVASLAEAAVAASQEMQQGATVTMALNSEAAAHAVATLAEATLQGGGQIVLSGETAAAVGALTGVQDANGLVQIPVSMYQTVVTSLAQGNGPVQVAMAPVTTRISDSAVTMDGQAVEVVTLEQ
Sequence of Hepatocyte nuclear factor 3-beta (Homo sapiens) (Q9Y261 whole entry, looked up): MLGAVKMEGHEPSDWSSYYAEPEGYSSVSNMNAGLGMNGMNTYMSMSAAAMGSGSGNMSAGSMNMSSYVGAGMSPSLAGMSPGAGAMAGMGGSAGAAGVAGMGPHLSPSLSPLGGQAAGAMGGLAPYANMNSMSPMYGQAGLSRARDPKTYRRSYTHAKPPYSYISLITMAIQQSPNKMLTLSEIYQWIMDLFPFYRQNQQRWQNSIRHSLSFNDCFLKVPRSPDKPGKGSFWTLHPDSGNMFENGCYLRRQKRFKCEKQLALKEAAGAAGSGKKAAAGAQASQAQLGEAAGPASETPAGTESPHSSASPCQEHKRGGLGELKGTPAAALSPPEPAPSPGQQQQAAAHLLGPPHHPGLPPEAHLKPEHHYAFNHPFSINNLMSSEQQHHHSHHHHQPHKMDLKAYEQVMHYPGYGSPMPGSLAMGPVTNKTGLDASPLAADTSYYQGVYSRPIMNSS
Sequence of Hepatocyte nuclear factor 6 (Homo sapiens) (Q9UBC0 whole entry, looked up, the tested form may be a part): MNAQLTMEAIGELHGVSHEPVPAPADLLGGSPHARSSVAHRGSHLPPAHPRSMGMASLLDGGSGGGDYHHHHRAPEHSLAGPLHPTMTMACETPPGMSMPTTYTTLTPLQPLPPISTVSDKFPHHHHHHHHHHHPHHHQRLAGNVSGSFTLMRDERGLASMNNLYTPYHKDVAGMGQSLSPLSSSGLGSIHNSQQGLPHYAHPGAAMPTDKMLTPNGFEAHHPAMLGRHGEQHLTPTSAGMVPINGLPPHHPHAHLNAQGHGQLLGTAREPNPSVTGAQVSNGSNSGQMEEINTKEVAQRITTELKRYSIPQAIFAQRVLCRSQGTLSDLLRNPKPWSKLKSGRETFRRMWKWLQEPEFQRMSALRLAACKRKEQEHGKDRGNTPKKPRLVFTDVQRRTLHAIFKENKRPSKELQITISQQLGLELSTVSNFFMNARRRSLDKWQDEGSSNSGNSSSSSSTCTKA
Sequence of Cellular tumor antigen p53 (Homo sapiens) (P04637 whole entry, looked up): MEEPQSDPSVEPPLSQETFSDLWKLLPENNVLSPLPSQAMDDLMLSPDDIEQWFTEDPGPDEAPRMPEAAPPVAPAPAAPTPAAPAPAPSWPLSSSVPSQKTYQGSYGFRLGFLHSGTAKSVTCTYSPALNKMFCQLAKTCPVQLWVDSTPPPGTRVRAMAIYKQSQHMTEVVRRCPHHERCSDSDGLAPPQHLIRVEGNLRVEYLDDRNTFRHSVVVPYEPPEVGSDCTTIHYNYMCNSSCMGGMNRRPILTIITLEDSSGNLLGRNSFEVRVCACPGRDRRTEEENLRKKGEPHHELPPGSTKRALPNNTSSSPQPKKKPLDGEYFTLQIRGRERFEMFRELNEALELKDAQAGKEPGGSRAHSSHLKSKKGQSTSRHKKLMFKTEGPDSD

O=C(C(=O)c1ccccc1)c1ccccc1
not listed: [14] | [15] | [16] | [17] | [18] | [19] | [20]
inactive: all other assays above

Oc1ccc(Cl)cc1C1CCCC1
active: [5] 57.3 µM | [6] 55.6 µM | [14] 7.76 µM | [8] 33.4 µM | [15] 25.6 µM | [9] 44.1 µM | [10] 56.7 µM | [18] 66.6 µM | [13] 55.6 µM
inactive: [1] | [3] | [7] | [16] | [11] | [17] | [12] | [19] | [20]

CCCCOC(=O)COc1ccc(Cl)cc1Cl
not listed: [2] | [4] | [8] | [17]
inactive: all other assays above

Cc1ccccc1S(=O)(=O)O
active: [14] 70.6 µM
not listed: [4] | [11] | [19]
inactive: all other assays above

COC(=O)CCSCCC(=O)OC
inactive: [2] | [3] | [4] | [6] | [7] | [14] | [8] | [9]

CC(C)CC(=O)CC(C)C
not listed: [1] | [4] | [5] | [14]
inactive: all other assays above

O=C(O)c1ccccc1C(=O)O
active: [14] 28.3 µM
not listed: [5] | [15]
inactive: all other assays above

CCCCCCCC#N
inactive: [1] | [2] | [3] | [4] | [5] | [6] | [7] | [14] | [8] | [15] | [9]

CCC(C)NC(N)=O (stereo not given)
not listed: [4] | [8] | [13] | [15] | [16] | [17] | [19] | [20]
inactive: all other assays above

CCOc1ccc2c(c1)C(C)CC(C)(C)N2 (stereo not given)
inactive: [2] | [3] | [4] | [5] | [6] | [7] | [15] | [9]

N#CCN(CC#N)CCN(CC#N)CC#N
not listed: [1] | [2] | [11] | [12] | [13] | [16] | [18] | [19]
inactive: all other assays above

C=CC(C)(CCC=C(C)C)OC(=O)c1ccccc1 (stereo not given)
active: [14] 6.33 µM
not listed: [18]
inactive: all other assays above

COc1c2occc2cc2ccc(=O)oc12
active: [14] 27.3 µM
not listed: [2] | [6] | [7] | [9]
inactive: all other assays above

CCCC[N+]1(C)CCCC1
inactive: [1] | [2] | [3] | [5] | [6] | [7] | [8] | [15] | [9] | [10]

NC(N)=Nc1nc(CSCCC(N)=NS(N)(=O)=O)cs1
not listed: [5] | [15]
inactive: all other assays above

CO[Si](CCCNCCN)(OC)OC
active: [14] 37.3 µM
inactive: [1] | [2] | [3] | [5] | [6] | [7] | [8] | [15] | [9]

CC/C=C\CCO
active: [14] 29.3 µM
not listed: [5] | [12] | [13] | [16] | [17] | [18] | [19]
inactive: all other assays above

Nc1ccc(S(=O)(=O)Nc2cnc3ccccc3n2)cc1
not listed: [1] | [2] | [14] | [15] | [18]
inactive: all other assays above
